Holding throughout (assay): NCI-60 one-dose screen, 48 h (100 = growth as untreated, 0 = no growth, -100 = all killed)
Common to all, as to settings: 10 µM unless noted

In assay [1] the test system is SK-MEL-2 melanoma.
For assay [2], the system named is EKVX NSCLC.
The subject of assay [3] is SN12C renal.
Assay [4] relates to UO-31 renal.
In assay [5] the test system is TK-10 renal.
Assay [6] deals with ACHN renal.
The subject of assay [7] is CAKI-1 renal.
For assay [8], the system named is A498 renal.
In assay [9] the test system is CCRF-CEM leukemia.
For assay [10], the system named is MOLT-4 leukemia.
Assay [11] relates to RPMI-8226 leukemia.
In assay [12] the test system is OVCAR-8 ovarian.
Assay [13] concerns OVCAR-4 ovarian.
The test system of assay [14] is SK-OV-3 ovarian.
Assay [15] deals with IGROV1 ovarian.
For assay [16], the system named is OVCAR-3 ovarian.
Assay [17] concerns NCI/ADR-RES ovarian.
For assay [18], the system named is OVCAR-5 ovarian.
Assay [19] concerns HS 578T breast.
For assay [20], the system named is SR leukemia.

Structures are written as SMILES. This is part of a sample that, as a whole, favours compounds with a hit. Of some 83,000 tested, about 20% had one in any assay.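 Method: cells in 96-well plates; compound added at one concentration; 48 h incubation; percent growth measured; values under 10 scored active.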 Unmarked numbers belong to inactive results. Active and inactive are the calls of the source.

`NC(N)=NN=C(c1ccccc1)c1ccccc1`: the growth is 39.3% in [1]; 65.3% in assay [2]; 51.3% in assay [3]; 63.6% in [4]; 46.1% in assay [5]; 48.1% in [6]. Moreover, the growth in [7] is 50.4%; in assay [8], 34%; in assay [9], 27.7%; in assay [10], 31.8%; in [11], 25%; in assay [12], 40%. For the same compound, the growth in [13] is 71%; in assay [14], 5.22% (active); in assay [15], 48.1%; in assay [16], 21.3%; in [17], 59.3%.
On to `NCCCNc1nc2ccccc2c2c(=O)c3cccc(Cl)c3sc12`, for which the growth in assay [1] was 99.4%; in [2], 31.2%; in [3] it was 21.1%; in [4], 3.93% (active); in assay [5], 58%; in assay [6], 7.6% (active). For the same compound, the growth in assay [7] is 17.1%; in assay [8], 65.2%; in [9], 2.48% (active); in assay [10], -23.4% (active); in assay [12], -16.2% (active); in [18], 50%. Further, the growth in assay [13] is 38.2%; in [14], 73%; in assay [15], 7.81% (active); in [19] it was 28.1%; in assay [17], 29.2%.
For the compound `Cc1ccc(/C=C2\C(=O)N(C)c3ccc(S(=O)(=O)Nc4ccc(C(C)(C)C)cc4)cc32)s1`, the growth is 90.3% in assay [1]; 54.3% in [2]; 36.7% in assay [3]; 56.9% in assay [4]; 70.2% in [5]; 59.8% in assay [6]. Besides, the growth was 55.2% in [7]; 75.9% in [8]; 65.6% in assay [9]; 78.2% in assay [10]; 29.5% in [12]; 69.4% in assay [18]. For the same compound, the growth in assay [13] was -1.02% (active); in assay [14], 76.4%; in assay [15], 63.9%; in assay [16], 11.4%; in [19], -5.78% (active); in assay [17], 62.1%.
As to `COc1ccc(OC)c2c1[nH]c(=O)c1c3ncccc3cn21`, the growth is 65.6% in assay [1]; 34.4% in [2]; 13.3% in assay [3]; 26.5% in assay [4]; 38.6% in assay [5]; 17.7% in [6]. Also, the growth is -29.2% (active) in assay [7]; 31.5% in assay [8]; 36.5% in [9]; 17.7% in assay [10]; 16.8% in [12]; 38.9% in [14]. In addition, the growth is 28% in assay [15], 46.8% in assay [16], 69.2% in assay [19] and 13.8% in assay [17].
Regarding `N#Cc1c(N)nc(NCCO)nc1-c1ccc(F)cc1`, the growth was 108% in assay [1]; 89.9% in assay [2]; 103% in assay [3]; 92.8% in [4]; 106% in [5]; 100% in assay [6]. Also, the growth in assay [7] was 95.9%; in [8], 89.1%; in [9], 112%; in assay [20] it was 99.3%; in assay [11], 94.1%; in assay [12], 99.7%. For the same compound, the growth in [18] was 105%; in [13] it was 95.6%; in assay [14], 84.9%; in assay [15] it was 102%; in assay [16], 110%; in assay [19], 92.5%. The growth in assay [17] is 105%.
For the compound `CC(C)Sc1nc(NNC(N)=S)c(C#N)c(-c2ccc(F)cc2)n1`, the growth in assay [1] is 103%; in assay [2] it was 96.7%; in [3], 96.1%; in assay [4], 79.7%; in assay [5], 96.3%; in [6], 94.3%. Also, the growth in [7] is 88.8%; in assay [8], 61.7%; in assay [9], 93.2%; in assay [10], 95.7%; in [12] it was 97.4%; in [18], 88.3%. Also, the growth is 102% in [13]; 83.9% in [14]; 97.1% in [15]; 113% in assay [16]; 101% in [19]; 99% in assay [17].
On to `O=C1/C(=C/c2ccc(Br)cc2)C=C(c2ccccc2)N1CCc1ccccc1`, for which the growth is 66% in assay [1]; 40.1% in [2]; 50.1% in assay [3]; 45% in assay [4]; 12.6% in [5]; 13% in [6]. Also, the growth in assay [7] was 64.3%; in assay [8], 50.8%; in [9], 101%; in [20], 58.6%; in assay [11], 101%; in assay [12], 17.7%. The growth is 66% in assay [18]; -17.1% (active) in assay [13]; 15.4% in assay [14]; 41.9% in [15]; 42.1% in [16]; 22.8% in [19].
With `O=C(CSc1nnc(-c2ccc(NC(=O)c3cccnc3)cc2)o1)Nc1cccc(Br)c1`, the growth in [1] was 96.5%; in assay [2], 88.3%; in [3], 51.1%; in assay [4], 95.9%; in [5], 121%; in assay [6], 99.2%. In addition, the growth in assay [7] is 82.6%; in [8], 96.2%; in assay [9] it was 72.2%; in assay [10], 84.5%; in assay [12], 88.7%; in assay [18], 99.3%. Moreover, the growth in assay [13] was 93.8%; in [14] it was 110%; in assay [15], 80.5%; in [16], 107%; in assay [19] it was 90.6%; in [17], 93.8%.

Source of the values: PubChem BioAssay (NCI).
